One sequence from PMC7862700, “An all-to-all approach to the identification of sequence-specific readers for epigenetic DNA modifications on cytosine” can be followed below.

Common to all, as to assay: DAPPL (digital affinity profiling via proximity ligation, sequencing); 10 mM Tris-HCl pH 7.5, 50 mM NaCl, 1 mM DTT, 4% glycerol, room temperature, 30 min; GST-TFs on glutathione beads, 16-mer random dsDNA library, 0.1% formaldehyde crosslink after washing; high values mean tight binding
The target in one experiment is T1, FLI1 (Homo sapiens, UniProt Q01543 1-452).
T1 sequence: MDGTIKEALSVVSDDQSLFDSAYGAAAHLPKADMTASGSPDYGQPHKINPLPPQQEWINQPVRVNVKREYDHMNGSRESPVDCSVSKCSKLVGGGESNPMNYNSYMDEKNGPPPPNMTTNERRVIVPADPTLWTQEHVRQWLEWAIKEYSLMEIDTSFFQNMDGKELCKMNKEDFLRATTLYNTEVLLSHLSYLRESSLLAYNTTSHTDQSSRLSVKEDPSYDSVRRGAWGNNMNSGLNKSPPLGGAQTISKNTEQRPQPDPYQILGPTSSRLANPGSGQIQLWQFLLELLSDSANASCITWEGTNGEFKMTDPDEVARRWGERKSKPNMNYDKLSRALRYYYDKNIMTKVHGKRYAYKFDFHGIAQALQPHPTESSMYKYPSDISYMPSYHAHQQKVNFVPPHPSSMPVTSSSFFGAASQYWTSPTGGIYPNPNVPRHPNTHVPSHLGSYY
Particulars: protein: recombinant; tags: N-terminal GST; dsDNA, one strand shown. The method in brief:
(§1)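 Sequencing on an Illumina NextSeq500 followed washing, crosslinking with 0.1% formaldehyde, proximity ligation (BsaI/T4 ligase, 1 h, 37 °C) and PCR amplification of pools that had been incubated for 30 min at room temperature with 200 nmole of a random double-stranded 16-mer DNA library in Tris/NaCl/DTT/glycerol buffer. Each pool held DNA-barcoded human transcription factors, expressed in yeast as GST fusions and captured on glutathione beads, plus a tag-only sample. Binding signal is a hexamer's read frequency for a factor divided by its frequency in the tag-only sample.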

Another experiment deals with T2, ELK1 (Homo sapiens, UniProt P19419 1-428).
T2 sequence: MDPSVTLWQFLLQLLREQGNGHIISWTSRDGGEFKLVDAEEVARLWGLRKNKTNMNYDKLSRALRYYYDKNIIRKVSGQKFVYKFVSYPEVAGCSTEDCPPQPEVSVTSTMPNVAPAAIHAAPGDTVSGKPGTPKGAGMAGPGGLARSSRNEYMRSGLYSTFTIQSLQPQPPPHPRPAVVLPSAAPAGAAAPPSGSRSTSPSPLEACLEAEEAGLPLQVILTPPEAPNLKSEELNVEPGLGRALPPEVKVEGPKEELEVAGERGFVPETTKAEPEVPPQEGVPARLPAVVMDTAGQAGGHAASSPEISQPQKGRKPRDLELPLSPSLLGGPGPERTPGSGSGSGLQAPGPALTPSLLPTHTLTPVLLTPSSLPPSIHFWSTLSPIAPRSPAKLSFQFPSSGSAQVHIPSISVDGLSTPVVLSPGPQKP
Particulars: protein: recombinant; tags: N-terminal GST; dsDNA, one strand shown. In outline:
as §1

The target of the next experiment is T3, GABPA (Homo sapiens, UniProt Q06546 1-454).
T3 sequence: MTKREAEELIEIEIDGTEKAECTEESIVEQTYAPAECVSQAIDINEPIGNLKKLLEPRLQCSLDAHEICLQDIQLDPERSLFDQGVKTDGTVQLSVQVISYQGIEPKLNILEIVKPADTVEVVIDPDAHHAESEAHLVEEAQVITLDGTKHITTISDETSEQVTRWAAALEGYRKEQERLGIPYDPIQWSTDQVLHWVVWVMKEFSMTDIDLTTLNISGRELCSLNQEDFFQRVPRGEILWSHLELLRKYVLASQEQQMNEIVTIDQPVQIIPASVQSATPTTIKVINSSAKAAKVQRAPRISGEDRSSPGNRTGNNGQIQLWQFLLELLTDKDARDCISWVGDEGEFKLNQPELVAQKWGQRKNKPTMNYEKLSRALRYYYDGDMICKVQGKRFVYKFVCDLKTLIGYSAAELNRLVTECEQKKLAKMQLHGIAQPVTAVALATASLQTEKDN
Particulars: protein: recombinant; tags: N-terminal GST; dsDNA, one strand shown. The method in brief: as §1

Another experiment addresses T4, ERG (Homo sapiens, UniProt P11308 1-479).
T4 sequence: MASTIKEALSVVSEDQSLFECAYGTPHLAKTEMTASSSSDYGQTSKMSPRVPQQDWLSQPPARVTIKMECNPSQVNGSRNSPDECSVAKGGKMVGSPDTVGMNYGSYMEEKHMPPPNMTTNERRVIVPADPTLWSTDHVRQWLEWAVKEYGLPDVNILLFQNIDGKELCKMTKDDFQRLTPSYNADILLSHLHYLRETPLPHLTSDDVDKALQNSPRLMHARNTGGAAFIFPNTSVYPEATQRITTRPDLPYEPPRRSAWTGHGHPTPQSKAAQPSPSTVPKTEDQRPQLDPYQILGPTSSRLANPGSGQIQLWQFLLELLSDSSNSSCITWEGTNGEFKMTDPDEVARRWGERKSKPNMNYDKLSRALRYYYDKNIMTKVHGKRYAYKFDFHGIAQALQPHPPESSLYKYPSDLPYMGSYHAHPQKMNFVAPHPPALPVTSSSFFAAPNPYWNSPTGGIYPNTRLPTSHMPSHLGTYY
Conditions: protein: recombinant; tags: N-terminal GST; dsDNA, one strand shown. The method in brief:
as §1

In another experiment the target is ELF1 (Homo sapiens, UniProt P32519 1-619). Conditions: protein: recombinant; tags: N-terminal GST; dsDNA, one strand shown. The method in brief:
as §1

A further experiment concerns the target T5, EHF (Homo sapiens, UniProt Q9NZC4 1-300).
T5 sequence: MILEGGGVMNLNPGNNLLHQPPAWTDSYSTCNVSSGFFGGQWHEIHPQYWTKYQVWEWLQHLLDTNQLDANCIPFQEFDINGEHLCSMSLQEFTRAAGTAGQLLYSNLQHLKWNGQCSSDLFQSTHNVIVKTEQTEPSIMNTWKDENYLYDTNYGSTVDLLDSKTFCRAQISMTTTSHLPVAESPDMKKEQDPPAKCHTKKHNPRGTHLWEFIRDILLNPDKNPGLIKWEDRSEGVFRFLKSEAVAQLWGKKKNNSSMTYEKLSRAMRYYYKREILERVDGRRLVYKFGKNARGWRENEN
Conditions: protein: recombinant; tags: N-terminal GST; dsDNA, one strand shown. In outline:
as §1

For another experiment, the target named is SPI1 (Homo sapiens, UniProt P17947 1-270). Particulars: protein: recombinant; tags: N-terminal GST; dsDNA, one strand shown. The method in brief: as §1
The target in the next experiment is SPIB (Homo sapiens, UniProt Q01892 1-262). Conditions: protein: recombinant; tags: N-terminal GST; dsDNA, one strand shown. In outline: as §1
A further experiment deals with T6, ELK3 (Homo sapiens, UniProt P41970 1-407).
T6 sequence: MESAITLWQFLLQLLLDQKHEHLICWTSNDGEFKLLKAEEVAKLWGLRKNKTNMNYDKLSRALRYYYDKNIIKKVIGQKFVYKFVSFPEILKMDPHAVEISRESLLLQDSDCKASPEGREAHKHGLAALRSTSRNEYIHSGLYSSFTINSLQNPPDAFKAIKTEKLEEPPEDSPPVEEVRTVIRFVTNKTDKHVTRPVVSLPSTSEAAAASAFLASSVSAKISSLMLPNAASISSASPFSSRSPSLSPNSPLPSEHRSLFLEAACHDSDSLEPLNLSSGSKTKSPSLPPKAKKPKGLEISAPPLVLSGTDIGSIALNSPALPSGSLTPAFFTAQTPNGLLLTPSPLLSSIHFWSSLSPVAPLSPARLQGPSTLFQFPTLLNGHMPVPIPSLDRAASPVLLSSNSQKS
Conditions: protein: recombinant; tags: N-terminal GST; dsDNA, one strand shown. The method in brief:
as §1

The next experiment addresses T7, FEV (Homo sapiens, UniProt Q99581 1-238).
T7 sequence: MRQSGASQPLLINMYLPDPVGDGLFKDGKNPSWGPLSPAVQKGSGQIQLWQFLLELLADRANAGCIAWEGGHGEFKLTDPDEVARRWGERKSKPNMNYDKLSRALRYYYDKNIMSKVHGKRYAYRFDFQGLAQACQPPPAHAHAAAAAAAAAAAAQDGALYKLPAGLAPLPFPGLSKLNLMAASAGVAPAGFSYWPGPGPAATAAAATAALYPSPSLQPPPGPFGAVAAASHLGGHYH
Conditions: protein: recombinant; tags: N-terminal GST; dsDNA, one strand shown. The method in brief:
as §1

The target in a further experiment is ETV5 (Homo sapiens, UniProt P41161 1-510). Conditions: protein: recombinant; tags: N-terminal GST; dsDNA, one strand shown. In outline: as §1
The target in the next experiment is HSF1 (Homo sapiens, UniProt Q00613 1-529). Conditions: protein: recombinant; tags: N-terminal GST; chain copies: 3; dsDNA, one strand shown. The method in brief: as §1
A further experiment deals with T8, SPIC (Homo sapiens, UniProt Q8N5J4 1-248).
T8 sequence: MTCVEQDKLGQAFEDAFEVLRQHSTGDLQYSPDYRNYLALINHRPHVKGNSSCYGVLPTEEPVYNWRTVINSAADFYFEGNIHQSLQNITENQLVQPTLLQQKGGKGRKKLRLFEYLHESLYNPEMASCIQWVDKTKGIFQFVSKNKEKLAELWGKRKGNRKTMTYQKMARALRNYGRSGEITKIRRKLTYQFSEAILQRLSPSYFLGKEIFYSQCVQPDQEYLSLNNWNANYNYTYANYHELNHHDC
Particulars: protein: recombinant; tags: N-terminal GST; dsDNA, one strand shown. In outline:
as §1

The target in a further experiment is ELF4 (Homo sapiens, UniProt Q99607 1-663). Conditions: protein: recombinant; tags: N-terminal GST; dsDNA, one strand shown. The method in brief:
as §1

In the next experiment the target is T9, ELK4 (Homo sapiens, UniProt P28324-2 1-405).
T9 sequence: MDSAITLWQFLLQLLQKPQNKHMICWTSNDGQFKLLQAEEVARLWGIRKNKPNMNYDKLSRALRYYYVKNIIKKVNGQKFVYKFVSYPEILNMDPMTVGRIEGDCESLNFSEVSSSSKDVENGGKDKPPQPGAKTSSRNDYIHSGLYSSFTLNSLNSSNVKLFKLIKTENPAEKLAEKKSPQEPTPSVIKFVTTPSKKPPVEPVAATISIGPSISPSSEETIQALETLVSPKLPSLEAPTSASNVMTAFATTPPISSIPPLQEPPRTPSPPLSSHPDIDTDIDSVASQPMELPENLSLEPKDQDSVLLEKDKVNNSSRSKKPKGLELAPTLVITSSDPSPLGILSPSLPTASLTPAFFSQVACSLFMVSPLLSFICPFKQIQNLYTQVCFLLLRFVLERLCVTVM
Particulars: protein: recombinant; tags: N-terminal GST; dsDNA, one strand shown. The method in brief:
as §1

The next experiment deals with T10, ETV2 (Homo sapiens, UniProt O00321 1-342).
T10 sequence: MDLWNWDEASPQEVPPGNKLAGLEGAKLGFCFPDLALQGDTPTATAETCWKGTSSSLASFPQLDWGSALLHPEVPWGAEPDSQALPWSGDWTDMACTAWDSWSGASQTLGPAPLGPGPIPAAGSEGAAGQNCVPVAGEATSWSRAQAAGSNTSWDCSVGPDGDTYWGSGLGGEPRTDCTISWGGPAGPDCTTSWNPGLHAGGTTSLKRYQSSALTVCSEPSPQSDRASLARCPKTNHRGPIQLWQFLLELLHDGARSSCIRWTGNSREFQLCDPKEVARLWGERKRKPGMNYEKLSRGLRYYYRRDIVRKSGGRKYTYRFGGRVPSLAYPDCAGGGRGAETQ
Particulars: protein: recombinant; tags: N-terminal GST; dsDNA, one strand shown. The method in brief: as §1

Another experiment deals with T11, ELF3 (Homo sapiens, UniProt P78545 1-371).
T11 sequence: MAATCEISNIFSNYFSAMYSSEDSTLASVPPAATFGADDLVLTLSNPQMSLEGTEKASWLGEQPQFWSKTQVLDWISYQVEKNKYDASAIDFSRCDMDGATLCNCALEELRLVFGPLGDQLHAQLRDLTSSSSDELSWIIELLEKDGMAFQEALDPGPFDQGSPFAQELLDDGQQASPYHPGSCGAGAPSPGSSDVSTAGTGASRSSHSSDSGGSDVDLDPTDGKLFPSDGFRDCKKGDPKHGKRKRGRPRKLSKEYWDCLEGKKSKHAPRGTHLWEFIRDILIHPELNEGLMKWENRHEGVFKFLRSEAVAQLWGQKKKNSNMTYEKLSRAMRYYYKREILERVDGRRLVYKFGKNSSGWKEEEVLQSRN
Particulars: protein: recombinant; tags: N-terminal GST; dsDNA, one strand shown. The method in brief: as §1

The target in another experiment is ETV1 (Homo sapiens, UniProt P50549 1-477). Particulars: protein: recombinant; tags: N-terminal GST; dsDNA, one strand shown. The method in brief: as §1
ETV1, sequence (P50549 whole entry): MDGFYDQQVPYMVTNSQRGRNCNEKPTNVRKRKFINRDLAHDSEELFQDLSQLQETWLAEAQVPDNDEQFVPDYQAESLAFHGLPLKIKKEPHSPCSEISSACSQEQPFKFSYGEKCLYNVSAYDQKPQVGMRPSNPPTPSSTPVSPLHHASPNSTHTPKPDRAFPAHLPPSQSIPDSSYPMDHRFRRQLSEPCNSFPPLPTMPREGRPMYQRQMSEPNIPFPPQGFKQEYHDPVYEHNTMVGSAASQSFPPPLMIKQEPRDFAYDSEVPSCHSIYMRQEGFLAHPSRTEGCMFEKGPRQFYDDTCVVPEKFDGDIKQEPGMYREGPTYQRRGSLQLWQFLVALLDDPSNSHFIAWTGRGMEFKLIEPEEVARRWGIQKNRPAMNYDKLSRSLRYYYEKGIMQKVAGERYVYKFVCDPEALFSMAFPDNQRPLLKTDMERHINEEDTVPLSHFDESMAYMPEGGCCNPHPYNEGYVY

ELF4, sequence (Q99607 whole entry): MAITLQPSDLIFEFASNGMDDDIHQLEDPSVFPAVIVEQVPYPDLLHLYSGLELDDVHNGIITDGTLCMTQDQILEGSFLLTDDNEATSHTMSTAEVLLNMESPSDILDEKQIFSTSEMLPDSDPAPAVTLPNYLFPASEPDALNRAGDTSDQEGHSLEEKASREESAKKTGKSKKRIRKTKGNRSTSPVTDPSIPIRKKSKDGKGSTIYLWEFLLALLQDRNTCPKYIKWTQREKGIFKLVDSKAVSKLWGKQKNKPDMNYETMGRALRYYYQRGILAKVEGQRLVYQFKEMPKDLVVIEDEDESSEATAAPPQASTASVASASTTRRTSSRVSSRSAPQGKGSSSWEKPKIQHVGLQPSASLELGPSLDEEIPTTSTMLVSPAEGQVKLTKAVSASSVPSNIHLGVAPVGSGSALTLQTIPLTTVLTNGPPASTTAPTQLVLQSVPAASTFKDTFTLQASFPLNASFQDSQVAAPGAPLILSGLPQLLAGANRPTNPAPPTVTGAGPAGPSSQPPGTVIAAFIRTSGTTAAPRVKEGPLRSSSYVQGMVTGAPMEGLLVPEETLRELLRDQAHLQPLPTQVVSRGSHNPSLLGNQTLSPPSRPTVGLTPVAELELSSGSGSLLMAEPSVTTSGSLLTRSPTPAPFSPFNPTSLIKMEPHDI
ELF1, sequence (P32519 whole entry): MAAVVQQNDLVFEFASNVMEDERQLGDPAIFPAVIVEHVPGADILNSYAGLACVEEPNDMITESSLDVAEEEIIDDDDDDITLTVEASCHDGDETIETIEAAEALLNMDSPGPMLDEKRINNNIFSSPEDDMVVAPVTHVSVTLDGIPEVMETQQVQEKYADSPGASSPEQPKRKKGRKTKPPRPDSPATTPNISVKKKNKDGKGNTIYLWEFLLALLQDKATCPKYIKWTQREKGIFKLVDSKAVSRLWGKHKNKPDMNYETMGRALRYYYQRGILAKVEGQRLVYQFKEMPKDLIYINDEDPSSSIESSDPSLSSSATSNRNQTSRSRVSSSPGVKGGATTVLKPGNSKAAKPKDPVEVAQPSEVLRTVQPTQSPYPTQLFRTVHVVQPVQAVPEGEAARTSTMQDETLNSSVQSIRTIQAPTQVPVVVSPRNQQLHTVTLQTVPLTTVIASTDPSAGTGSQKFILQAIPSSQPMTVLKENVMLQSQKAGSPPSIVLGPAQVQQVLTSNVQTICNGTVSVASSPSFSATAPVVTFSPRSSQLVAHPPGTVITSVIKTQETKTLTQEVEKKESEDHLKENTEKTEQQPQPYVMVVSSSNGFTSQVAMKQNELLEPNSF
SPIB, sequence (Q01892 whole entry): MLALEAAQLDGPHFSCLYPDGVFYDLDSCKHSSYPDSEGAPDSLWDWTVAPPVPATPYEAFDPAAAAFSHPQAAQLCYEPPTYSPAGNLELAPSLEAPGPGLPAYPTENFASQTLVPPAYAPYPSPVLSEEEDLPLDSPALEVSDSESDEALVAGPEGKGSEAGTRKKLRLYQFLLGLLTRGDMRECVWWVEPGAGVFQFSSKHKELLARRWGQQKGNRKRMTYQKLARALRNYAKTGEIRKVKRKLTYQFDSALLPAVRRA
HSF1, sequence (Q00613 whole entry): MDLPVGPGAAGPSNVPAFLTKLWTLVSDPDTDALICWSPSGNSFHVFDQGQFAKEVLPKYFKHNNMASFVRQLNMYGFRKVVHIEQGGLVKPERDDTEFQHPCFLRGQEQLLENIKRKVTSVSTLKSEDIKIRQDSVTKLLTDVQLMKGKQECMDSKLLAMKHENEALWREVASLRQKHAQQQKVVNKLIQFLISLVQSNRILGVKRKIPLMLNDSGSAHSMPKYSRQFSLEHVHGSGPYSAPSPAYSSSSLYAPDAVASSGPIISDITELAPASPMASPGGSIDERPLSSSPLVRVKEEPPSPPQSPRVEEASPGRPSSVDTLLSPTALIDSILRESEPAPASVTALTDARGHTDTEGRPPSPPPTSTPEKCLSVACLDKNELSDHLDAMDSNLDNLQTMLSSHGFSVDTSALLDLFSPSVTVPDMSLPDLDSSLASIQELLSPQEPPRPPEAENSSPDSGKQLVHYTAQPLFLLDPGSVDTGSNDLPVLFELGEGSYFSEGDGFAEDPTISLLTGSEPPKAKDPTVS
ETV5, sequence (P41161 whole entry): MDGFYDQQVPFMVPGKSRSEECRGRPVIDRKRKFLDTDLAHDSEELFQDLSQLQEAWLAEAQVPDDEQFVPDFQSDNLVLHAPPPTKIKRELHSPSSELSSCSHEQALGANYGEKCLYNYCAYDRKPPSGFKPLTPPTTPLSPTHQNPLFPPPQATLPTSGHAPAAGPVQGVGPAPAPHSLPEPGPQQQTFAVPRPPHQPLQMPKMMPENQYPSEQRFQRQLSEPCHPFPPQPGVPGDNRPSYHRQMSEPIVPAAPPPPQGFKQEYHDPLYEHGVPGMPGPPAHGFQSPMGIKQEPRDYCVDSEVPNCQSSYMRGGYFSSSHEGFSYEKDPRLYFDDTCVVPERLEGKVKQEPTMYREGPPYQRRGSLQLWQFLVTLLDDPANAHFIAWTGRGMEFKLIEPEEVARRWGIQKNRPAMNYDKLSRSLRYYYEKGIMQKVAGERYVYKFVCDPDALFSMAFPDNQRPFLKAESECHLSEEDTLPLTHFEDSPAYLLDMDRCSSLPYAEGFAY

Regarding GGATCC, the binding signal with FLI1 was 1.15 fold enrichment (6-mer frequency, TF over GST control); with ELK1, 1.13 fold enrichment (6-mer frequency, TF over GST control); in the experiment with GABPA, 1.18 fold enrichment (6-mer frequency, TF over GST control); with ERG it was 1.25 fold enrichment (6-mer frequency, TF over GST control); in the experiment with ELF1, 1.18 fold enrichment (6-mer frequency, TF over GST control); in the experiment with EHF, 1.16 fold enrichment (6-mer frequency, TF over GST control). Moreover, the binding signal with SPI1 was 1.06 fold enrichment (6-mer frequency, TF over GST control); with SPIB it was 1.24 fold enrichment (6-mer frequency, TF over GST control); with ELK3, 1.07 fold enrichment (6-mer frequency, TF over GST control); in the experiment with FEV, 1.16 fold enrichment (6-mer frequency, TF over GST control); with ETV5, 1.17 fold enrichment (6-mer frequency, TF over GST control); with HSF1, 1.04 fold enrichment (6-mer frequency, TF over GST control). The binding signal with SPIC was 1.13 fold enrichment (6-mer frequency, TF over GST control); with ELF4, 1.13 fold enrichment (6-mer frequency, TF over GST control); in the experiment with ELK4, 1.05 fold enrichment (6-mer frequency, TF over GST control); with ETV2 it was 1.29 fold enrichment (6-mer frequency, TF over GST control); in the experiment with ELF3 it was 1.29 fold enrichment (6-mer frequency, TF over GST control); with ETV1 it was 1.14 fold enrichment (6-mer frequency, TF over GST control).
